The record followed here is the supplement of paper PMC9446081.

What all share (experiment): relative enzymatic activity vs untreated control (fraction); higher = less inhibition
Conditions in all cases: 100 µM; incubation time: 2 h at 37 C

One assay has as its system DNA gyrase. The procedure: (§1)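 In vitro enzymatic inhibition assays (ProFoldin kits) for 12 purified essential E. coli enzymes or complexes, each treated with 218 active antibacterial compounds at 100 µM for 2 h at 37°C. Read-outs were fluorescence or absorbance (phosphate detection, dye binding), converted to activity via standard curves and expressed relative to untreated DMSO controls.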

A further assay has as its target DNA helicase (UniProt P0ACB1). The method, then: as §1
A further assay concerns the target DNA ligase (UniProt B1XA82). The procedure:
as §1

The next assay has as its target DNA polymerase (UniProt P10443). The procedure: as §1
The next assay deals with DNA primase (UniProt P0ABS7). The procedure: as §1
The target in another assay is GlmU (UniProt A7ZTU1). The procedure:
as §1

For a further assay, the target named is Guanlyate kinase (UniProt Q0TBG1). The procedure:
as §1

The next assay deals with MurA (UniProt Q3YX52). The procedure:
as §1

In a further assay the target is T1, MurD (UniProt P14900).
T1 sequence (whole entry): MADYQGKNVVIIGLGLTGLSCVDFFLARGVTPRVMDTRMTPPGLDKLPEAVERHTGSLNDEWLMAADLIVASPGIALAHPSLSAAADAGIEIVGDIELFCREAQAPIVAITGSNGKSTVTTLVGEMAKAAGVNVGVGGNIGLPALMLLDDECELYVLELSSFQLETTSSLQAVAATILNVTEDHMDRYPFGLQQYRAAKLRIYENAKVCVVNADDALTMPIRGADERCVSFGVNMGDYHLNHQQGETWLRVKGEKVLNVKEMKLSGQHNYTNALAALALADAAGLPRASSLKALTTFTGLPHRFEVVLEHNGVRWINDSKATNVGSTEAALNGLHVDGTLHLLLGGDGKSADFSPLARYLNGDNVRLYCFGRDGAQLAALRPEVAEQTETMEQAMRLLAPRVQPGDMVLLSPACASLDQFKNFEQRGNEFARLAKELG
The procedure:
as §1

For the next assay, the target named is T2, MurF (UniProt P11880).
T2 sequence (whole entry): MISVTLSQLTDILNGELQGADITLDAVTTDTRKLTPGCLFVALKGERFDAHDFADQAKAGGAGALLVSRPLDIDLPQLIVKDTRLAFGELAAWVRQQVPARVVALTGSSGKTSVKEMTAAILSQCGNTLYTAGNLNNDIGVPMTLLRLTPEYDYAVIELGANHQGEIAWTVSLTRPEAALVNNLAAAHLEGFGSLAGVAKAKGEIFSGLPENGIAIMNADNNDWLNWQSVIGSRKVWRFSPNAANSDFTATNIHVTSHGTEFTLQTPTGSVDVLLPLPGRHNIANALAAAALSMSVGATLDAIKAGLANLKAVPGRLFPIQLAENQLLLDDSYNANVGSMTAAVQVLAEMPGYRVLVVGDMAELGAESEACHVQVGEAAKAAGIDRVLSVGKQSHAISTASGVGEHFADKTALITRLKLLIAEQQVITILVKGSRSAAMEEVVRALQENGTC
The method, then:
as §1

In a further assay the test system is RNA polymerase. The method, then: as §1

± gives the standard deviation of the averaged measurements.

Chain of DNA polymerase (P10443 whole entry): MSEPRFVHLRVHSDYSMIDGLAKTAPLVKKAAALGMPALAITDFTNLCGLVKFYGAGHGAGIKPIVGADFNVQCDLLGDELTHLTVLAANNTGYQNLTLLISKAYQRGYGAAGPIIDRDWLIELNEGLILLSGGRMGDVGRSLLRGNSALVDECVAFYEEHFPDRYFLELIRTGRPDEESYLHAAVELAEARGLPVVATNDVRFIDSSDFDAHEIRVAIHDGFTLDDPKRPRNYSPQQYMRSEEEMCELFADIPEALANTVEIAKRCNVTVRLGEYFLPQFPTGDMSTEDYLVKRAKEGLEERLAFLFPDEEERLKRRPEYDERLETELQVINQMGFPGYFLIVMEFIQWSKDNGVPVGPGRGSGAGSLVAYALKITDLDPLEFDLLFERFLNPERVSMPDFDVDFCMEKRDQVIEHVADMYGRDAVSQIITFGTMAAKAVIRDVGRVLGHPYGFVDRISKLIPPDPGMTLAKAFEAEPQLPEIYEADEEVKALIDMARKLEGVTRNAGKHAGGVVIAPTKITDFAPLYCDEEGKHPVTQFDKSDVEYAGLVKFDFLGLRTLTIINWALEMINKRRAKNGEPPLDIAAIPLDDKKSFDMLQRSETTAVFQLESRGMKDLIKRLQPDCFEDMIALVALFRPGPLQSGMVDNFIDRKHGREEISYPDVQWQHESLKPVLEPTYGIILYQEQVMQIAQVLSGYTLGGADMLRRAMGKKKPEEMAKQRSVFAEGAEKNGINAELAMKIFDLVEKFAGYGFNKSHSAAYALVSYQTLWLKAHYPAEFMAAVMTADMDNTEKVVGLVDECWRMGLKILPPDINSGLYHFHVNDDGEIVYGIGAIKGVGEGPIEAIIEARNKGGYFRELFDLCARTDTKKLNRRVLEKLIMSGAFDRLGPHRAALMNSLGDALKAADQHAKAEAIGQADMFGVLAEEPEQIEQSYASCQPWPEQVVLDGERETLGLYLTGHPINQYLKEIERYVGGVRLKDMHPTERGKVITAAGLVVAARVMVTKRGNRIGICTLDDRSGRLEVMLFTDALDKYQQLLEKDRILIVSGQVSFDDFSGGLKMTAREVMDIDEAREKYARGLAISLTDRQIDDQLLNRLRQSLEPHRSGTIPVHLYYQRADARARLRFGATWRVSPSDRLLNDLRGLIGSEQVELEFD
Chain of Guanlyate kinase (Q0TBG1 whole entry): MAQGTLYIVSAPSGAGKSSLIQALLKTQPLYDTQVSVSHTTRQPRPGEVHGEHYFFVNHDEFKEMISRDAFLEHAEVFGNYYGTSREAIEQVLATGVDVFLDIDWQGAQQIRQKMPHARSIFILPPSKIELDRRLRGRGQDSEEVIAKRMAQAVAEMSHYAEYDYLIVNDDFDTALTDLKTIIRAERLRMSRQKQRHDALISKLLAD
Chain of DNA primase (P0ABS7 whole entry): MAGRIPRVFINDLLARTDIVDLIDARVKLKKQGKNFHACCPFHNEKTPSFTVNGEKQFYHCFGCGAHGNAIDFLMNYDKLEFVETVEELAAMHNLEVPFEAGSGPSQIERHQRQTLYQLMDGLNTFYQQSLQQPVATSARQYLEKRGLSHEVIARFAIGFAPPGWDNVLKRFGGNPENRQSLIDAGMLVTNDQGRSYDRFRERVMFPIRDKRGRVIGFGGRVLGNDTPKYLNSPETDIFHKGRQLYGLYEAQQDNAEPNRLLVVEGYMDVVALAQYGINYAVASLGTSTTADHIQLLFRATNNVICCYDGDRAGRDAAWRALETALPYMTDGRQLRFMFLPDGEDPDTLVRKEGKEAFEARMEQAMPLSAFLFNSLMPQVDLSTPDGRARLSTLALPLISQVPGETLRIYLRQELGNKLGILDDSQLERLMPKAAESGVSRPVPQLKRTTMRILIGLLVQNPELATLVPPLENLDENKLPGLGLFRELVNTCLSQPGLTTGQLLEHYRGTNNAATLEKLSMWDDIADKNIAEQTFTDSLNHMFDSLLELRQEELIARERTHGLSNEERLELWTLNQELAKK
Chain of GlmU (A7ZTU1 whole entry, looked up): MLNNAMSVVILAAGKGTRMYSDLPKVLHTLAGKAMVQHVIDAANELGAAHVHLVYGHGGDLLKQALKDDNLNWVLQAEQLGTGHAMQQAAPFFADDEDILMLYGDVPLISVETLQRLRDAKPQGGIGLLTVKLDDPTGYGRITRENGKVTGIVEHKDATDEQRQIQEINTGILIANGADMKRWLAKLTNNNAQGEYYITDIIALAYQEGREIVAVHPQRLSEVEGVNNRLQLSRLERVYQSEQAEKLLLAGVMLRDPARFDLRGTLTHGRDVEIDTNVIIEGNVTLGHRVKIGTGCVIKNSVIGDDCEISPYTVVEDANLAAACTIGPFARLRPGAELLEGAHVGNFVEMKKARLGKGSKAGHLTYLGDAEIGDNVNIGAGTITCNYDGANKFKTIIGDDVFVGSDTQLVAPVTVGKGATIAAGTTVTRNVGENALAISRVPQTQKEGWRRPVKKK
Chain of MurA (Q3YX52 whole entry): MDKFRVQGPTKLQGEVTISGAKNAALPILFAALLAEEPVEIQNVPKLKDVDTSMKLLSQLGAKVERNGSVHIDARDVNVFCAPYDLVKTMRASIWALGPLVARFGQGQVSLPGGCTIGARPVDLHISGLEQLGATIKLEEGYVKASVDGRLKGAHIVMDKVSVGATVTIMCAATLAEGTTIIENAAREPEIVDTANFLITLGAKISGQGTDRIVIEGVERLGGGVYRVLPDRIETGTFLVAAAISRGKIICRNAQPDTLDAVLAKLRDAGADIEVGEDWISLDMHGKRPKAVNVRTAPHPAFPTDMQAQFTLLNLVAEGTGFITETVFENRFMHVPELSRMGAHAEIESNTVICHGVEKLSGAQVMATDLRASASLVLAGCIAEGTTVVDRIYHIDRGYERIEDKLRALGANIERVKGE
Chain of DNA ligase (B1XA82 whole entry): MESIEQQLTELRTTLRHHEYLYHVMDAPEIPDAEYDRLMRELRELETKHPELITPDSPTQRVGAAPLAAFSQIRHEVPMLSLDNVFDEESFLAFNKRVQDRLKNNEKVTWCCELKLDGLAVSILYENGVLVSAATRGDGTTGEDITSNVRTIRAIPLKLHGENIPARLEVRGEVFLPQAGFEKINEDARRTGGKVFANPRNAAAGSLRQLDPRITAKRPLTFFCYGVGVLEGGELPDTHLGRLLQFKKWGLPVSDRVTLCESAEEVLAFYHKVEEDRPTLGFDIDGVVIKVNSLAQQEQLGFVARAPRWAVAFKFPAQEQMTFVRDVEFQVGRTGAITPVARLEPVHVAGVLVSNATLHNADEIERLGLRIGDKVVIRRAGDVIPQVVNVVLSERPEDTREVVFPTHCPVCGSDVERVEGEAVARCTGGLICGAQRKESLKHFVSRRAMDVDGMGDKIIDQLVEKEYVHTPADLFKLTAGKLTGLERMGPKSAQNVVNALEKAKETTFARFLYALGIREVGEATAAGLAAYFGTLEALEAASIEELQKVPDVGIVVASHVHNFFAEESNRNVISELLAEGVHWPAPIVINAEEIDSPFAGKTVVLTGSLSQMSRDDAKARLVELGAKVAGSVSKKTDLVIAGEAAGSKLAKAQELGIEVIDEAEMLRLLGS
Chain of DNA helicase (P0ACB1 whole entry): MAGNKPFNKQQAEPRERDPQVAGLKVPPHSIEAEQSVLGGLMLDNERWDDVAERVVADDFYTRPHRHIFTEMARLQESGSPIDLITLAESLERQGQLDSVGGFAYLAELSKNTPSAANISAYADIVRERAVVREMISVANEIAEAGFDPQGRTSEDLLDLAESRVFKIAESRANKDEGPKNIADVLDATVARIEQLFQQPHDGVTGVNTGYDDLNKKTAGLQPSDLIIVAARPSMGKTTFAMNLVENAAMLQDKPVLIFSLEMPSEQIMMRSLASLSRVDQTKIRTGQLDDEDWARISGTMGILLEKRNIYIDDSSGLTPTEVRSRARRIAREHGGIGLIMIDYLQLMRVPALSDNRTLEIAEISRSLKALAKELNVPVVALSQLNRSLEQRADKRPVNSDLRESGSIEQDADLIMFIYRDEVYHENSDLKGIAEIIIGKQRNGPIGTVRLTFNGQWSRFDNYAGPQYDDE

In the case of `Cc1c(N)nc([C@H](CC(N)=O)NC[C@H](N)C(N)=O)nc1C(=O)N[C@H](C(=O)N[C@H](C)[C@@H](O)[C@H](C)C(=O)N[C@H](C(=O)NCCc1nc(-c2nc(C(=O)NCCCNCCCCN)cs2)cs1)[C@@H](C)O)[C@@H](O[C@@H]1O[C@@H](CO)[C@@H](O)[C@H](O)[C@@H]1O[C@@H]1O[C@H](CO)[C@@H](O)[C@H](OC(N)=O)[C@@H]1O)c1c[nH]cn1`, the relative enzymatic activity is 0.0474 ± 0.067 in the assay with DNA gyrase; 0.732 ± 0.39 with DNA helicase; 0.811 ± 0.15 with DNA ligase; 0.308 ± 0.022 with DNA polymerase; 0.762 ± 0.041 in the assay with DNA primase; 0.988 ± 0.023 with GlmU. Also, the relative enzymatic activity in the assay with Guanlyate kinase is 0.871 ± 0.084; with MurA it was 0.872 ± 0.13; with MurD, 0.622 ± 0.4; with MurF it was 0.281 ± 0.39; with RNA polymerase, 0.75 ± 0.034.
`CN[C@H]1CN(c2ccc3c(=O)c(C(=O)O)cn(-c4nccs4)c3n2)C[C@@H]1OC`: the relative enzymatic activity in the assay on DNA gyrase came to 0.253 ± 0.27; with DNA helicase it was 0.18 ± 0.16; with DNA ligase, 0.706 ± 0.08; with DNA polymerase, 0.641 ± 0.27; with DNA primase, 0.622 ± 0.13; with GlmU, 1 ± 0.039. Further, the relative enzymatic activity in the assay with Guanlyate kinase worked out at 0.851 ± 0.064; in the assay with MurA it was 0.603 ± 0.14; in the assay with MurD it was 0.58 ± 0.36; with MurF it was 0.955 ± 0.21; with RNA polymerase it was 0.769 ± 0.11.
As to `CC1(C)SC2C(N3C(=O)C(c4ccccc4)NC3(C)C)C(=O)N2C1C(=O)[O-].[K+]` (configuration not stated), the relative enzymatic activity is 1.14 ± 0.073 in the assay on DNA gyrase; 0.458 ± 0.13 with DNA helicase; 1.67 ± 0.9 in the assay with DNA ligase; 1.36 ± 0.37 with DNA polymerase; 0.776 ± 0.26 with DNA primase; 0.948 ± 0.043 with GlmU. Further, the relative enzymatic activity in the assay with Guanlyate kinase amounted to 1.13 ± 0.1; with MurA, 0.219 ± 0.028; with MurD, 0.563 ± 0.37; with MurF, 0.945 ± 0.14; in the assay on RNA polymerase, 0.90251 ± 0.00052.
As for `COc1ccc(Cc2cnc(N)nc2N)cc1OC`, the relative enzymatic activity turned out to be 0.752 ± 0.41 in the assay on DNA gyrase; 0.508 ± 0.059 in the assay with DNA helicase; 1.55 ± 0.21 in the assay with DNA ligase; 1.21 ± 0.22 with DNA polymerase; 0.74 ± 0.24 with DNA primase; 1.019 ± 0.0077 with GlmU. For the same compound, the relative enzymatic activity came out at 0.993 ± 0.039 in the assay with Guanlyate kinase; 0.74 ± 0.026 in the assay with MurA; 0.583 ± 0.39 with MurD; 0.946 ± 0.2 with MurF; 0.9567 ± 0.0054 in the assay on RNA polymerase.
`COc1ccc2c(c1OC)C(=O)OC2C1c2c(cc3c(c2OC)OCO3)CCN1C.Cl` (configuration not stated): the relative enzymatic activity with DNA gyrase was 0.0862 ± 0.019; in the assay with DNA helicase, 0.249 ± 0.016; with DNA ligase, 1.11 ± 0.17; with DNA polymerase it was 1.36 ± 0.47; in the assay with DNA primase it was 0.947 ± 0.42; with GlmU it was 1.123 ± 0.0013. Moreover, the relative enzymatic activity came out at 1.12 ± 0.066 with Guanlyate kinase; 0.417 ± 0.096 in the assay with MurA; 0.684 ± 0.53 with MurD; 0.967 ± 0.19 with MurF; 0.914 ± 0.045 with RNA polymerase.
For the compound `NC(=O)[C@@H]1C(=O)C[C@@H]2C[C@@H]3Cc4cccc(O)c4C(=O)[C@@H]3C(=O)[C@]2(O)C1=O`, the relative enzymatic activity was found to be 1.02 ± 0.18 in the assay with DNA gyrase; 0.519 ± 0.062 with DNA helicase; 0.963 ± 0.042 with DNA ligase; 0.976 ± 0.11 in the assay with DNA polymerase; 0.822 ± 0.017 in the assay with DNA primase; 1.08 ± 0.021 in the assay with GlmU. The relative enzymatic activity was determined as 0.796 ± 0.086 with Guanlyate kinase; 0.328 ± 0.11 with MurA; 0.62 ± 0.39 with MurD; 1.01 ± 0.2 in the assay with MurF; 0.715 ± 0.048 with RNA polymerase.
As for `C=CC1=C(C(=O)O)N2C(=O)[C@@H](NC(=O)/C(=N\O)c3csc(N)n3)[C@H]2SC1`, the relative enzymatic activity is 0.489 ± 0.086 with DNA gyrase; 0.523 ± 0.095 with DNA helicase; 0.92 ± 0.15 in the assay with DNA ligase; 1.13 ± 0.24 with DNA polymerase; 0.774 ± 0.038 with DNA primase; 0.988 ± 0.07 with GlmU. Also, the relative enzymatic activity with Guanlyate kinase amounted to 0.885 ± 0.068; in the assay with MurA, 0.212 ± 0.095; with MurD it was 0.619 ± 0.42; with MurF, 0.981 ± 0.22; in the assay with RNA polymerase, 0.894 ± 0.077.
Consider `O=C(O)c1c(O)c2c([nH]c1=O)CCCC2`, for which the relative enzymatic activity with DNA gyrase was 0.374 ± 0.066; with DNA helicase it was 0.479 ± 0.056; with DNA ligase, 1.18 ± 0.34; in the assay with DNA polymerase it was 1.08 ± 0.16; in the assay with DNA primase it was 0.752 ± 0.029; with GlmU it was 0.975 ± 0.042. For the same compound, the relative enzymatic activity with Guanlyate kinase is 0.874 ± 0.041; with MurA, 0.769 ± 0.13; in the assay with MurD, 0.611 ± 0.39; in the assay with MurF it was 0.899 ± 0.18; with RNA polymerase, 0.636 ± 0.18.
Consider `C/C(=C\C(=O)OCCCCCCCCC(=O)O)C[C@@H]1OC[C@H](C[C@@H]2O[C@H]2[C@@H](C)[C@H](C)O)[C@@H](O)[C@H]1O`, for which the relative enzymatic activity was determined as 0.849 ± 0.24 in the assay on DNA gyrase; 0.52 ± 0.098 in the assay with DNA helicase; 0.897 ± 0.013 in the assay with DNA ligase; 0.512 ± 0.72 with DNA polymerase; 0.807 ± 0.031 with DNA primase; 0.999 ± 0.045 with GlmU. For the same compound, the relative enzymatic activity with Guanlyate kinase was found to be 1.06 ± 0.087; with MurA, 0.688 ± 0.19; with MurD, 0.607 ± 0.43; with MurF, 1.17 ± 0.52; in the assay on RNA polymerase, 0.935 ± 0.11.
With `CC1CCC2(C)C(C=O)=CCCC2C1(C)CC1OC(O)C(=O)C12CO2` (configuration not stated), the relative enzymatic activity came to 0.075 ± 0.11 in the assay with DNA gyrase; 0.688 ± 0.45 with DNA helicase; 1.12 ± 0.035 with DNA ligase; 1.15 ± 0.2 with DNA polymerase; 0.89 ± 0.017 with DNA primase; 1.008 ± 0.0078 with GlmU. Moreover, the relative enzymatic activity with Guanlyate kinase was determined as 0.956 ± 0.024; with MurA it was 0.662 ± 0.12; with MurD, 0.612 ± 0.41; in the assay with MurF, 0.577 ± 0.81; with RNA polymerase it was 1.06 ± 0.13.
For the compound `O=[N+]([O-])c1ccc(O)c2ncccc12`, the relative enzymatic activity with DNA gyrase turned out to be 0.501 ± 0.24; with DNA helicase it was 0.584 ± 0.12; in the assay with DNA ligase it was 0.808 ± 0.033; with DNA polymerase, 0.979 ± 0.076; with DNA primase, 0.759 ± 0.023; in the assay with GlmU, 1.03 ± 0.047. For the same compound, the relative enzymatic activity stood at 0.765 ± 0.026 with Guanlyate kinase; 0.291 ± 0.12 with MurA; 0.588 ± 0.39 with MurD; 0.989 ± 0.21 with MurF; 0.7483 ± 0.0011 in the assay on RNA polymerase.
Regarding `N[C@H]1CCN(c2nc3c(cc2F)c(=O)c(C(=O)O)cn3-c2ccc(F)cc2F)C1`, the relative enzymatic activity is 0.206 ± 0.29 in the assay on DNA gyrase; 0.461 ± 0.041 with DNA helicase; 0.91 ± 0.23 in the assay with DNA ligase; 1.17 ± 0.24 with DNA polymerase; 0.774 ± 0.035 with DNA primase; 0.955 ± 0.026 with GlmU. In addition, the relative enzymatic activity with Guanlyate kinase turned out to be 0.852 ± 0.12; with MurA, 0.521 ± 0.22; in the assay with MurD, 0.586 ± 0.39; with MurF it was 0.924 ± 0.25; with RNA polymerase, 0.929 ± 0.12.
